This is a sample that favours compounds with a hit; in the whole collection about 19% have one here.
TDP1 cell noCPT – qHTS for Inhibitors of human tyrosyl-DNA phosphodiesterase 1 (TDP1): qHTS in cells in absence of CPT; DT40 Tdp1-/- hTDP1 cells, no CPT, ATP luminescence, 48 h; Potency, µM (top dose mostly 46.2 µM), usual class: inhibitors; 420,000 tested, 15% active; AID 686978, 2013; also: nearly all actives have a fitted effect of over 55% in size
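Chicken DT40 Tdp1-/- cells complemented with human TDP1, screened without camptothecin (DMSO vehicle only), 400 cells/well. Compounds pin-transferred, cells incubated at 37 °C for at least 48 hr. Growth read as ATP-dependent luminescence (CellTiter-Glo, 30 min at RT).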
DT40 TDP1 CPT – growth inhibition of DT40 Tdp1-/-;hTDP1 cells with camptothecin (screen for TDP1 inhibitors) | chicken DT40 Tdp1-/-;hTDP1 cells + 20 nM CPT, ATP luminescence, 48 h | 420,000 tested, 12% active | AID 686979 | Potency, µM (series often up to 46.2 µM), hits mostly inhibitors; also: nearly all actives have a fitted effect of over 55% in size
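Chicken DT40 Tdp1-/- cells complemented with human TDP1, 400 cells/well, exposed to compounds plus 20 nM camptothecin for at least 48 h at 37 C; viability read as ATP content by CellTiter-Glo luminescence.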
IL1B secr inh – blocks inflammasome-driven IL-1 beta release. THP-1 LPS/ATP IL-1B secretion, AlphaLISA, 16 h; active compounds read low. activity change, % at 57.5 µM. 360,000 tested, 4.7% active. AID 743279; in the data active = activity change below about -50%; inconclusive = mostly about -30% to -49%
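Secreted IL-1B measured by AlphaLISA bead assay after 16 h compound exposure of THP-1 cells; compounds (final up to 57.5 uM) added 1 h before LPS (250 ng/mL) and ATP (1.25 mM) stimulation; lower signal means less secretion.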
HT1080-NT tox – kills 2HG-producing HT-1080-NT fibrosarcoma cells; Potency, µM (titrated, usually from 46.1 µM), usual class: cytotoxic; HT-1080-NT fibrosarcoma viability, CellTiter-Glo ATP luminescence, 48 h; 360,000 tested, 1.6% active; AID 686970;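 also: NT is the 2HG producing partner of a matched IDH1 knockdown line; nearly all actives have a fitted effect of over 55% in size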
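A 48-hour cytotoxicity screen used HT-1080-NT cells plated 2 hours before compound delivery. ATP-based CellTiter-Glo luminescence measured viability, normalized to DMSO and no-cell controls.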
HT1080 IDH1KD tx – kills HT-1080 cells with IDH1 knockdown; HT-1080 IDH1 knockdown viability, ATP luminescence, 48 h; 360,000 tested, 2% active; Potency, µM (doses to about 46.1 µM), hits mostly cytotoxic
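Cytotoxicity counter-line: IDH1KD HT-1080, 48 h, CellTiter-Glo. Curves classed by r2, magnitude and activity.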
Numbers stand for hits; n = inactive; u = inconclusive; x = no result given. Unless noted, calls follow the shape of the dose curve; as a rule, active = well fitted curve in the direction sought with a large enough effect; inconclusive = small, poorly fitted or top-dose-only effect, or another doubt; inactive = no such curve, though single readings can be large; an effect the other way counts as inactive or inconclusive.

SMILES	TDP1 cell noCPT	DT40 TDP1 CPT	IL1B secr inh	HT1080-NT tox	HT1080 IDH1KD tx
CC(=O)N1N=C(c2cccc(NS(=O)(=O)c3ccc(C)cc3)c2)CC1c1ccco1 (centres undefined)	u	u	n	n	u
COc1ccccc1-c1cc(C(=O)N/N=C/c2sccc2C)c2ccccc2n1	1µM	6.5µM	n	n	n
OC(CNC1CCCc2ccccc21)COc1c(Cl)cccc1Cl (centres undefined)	u	u	-101	n	u
O=CN1CCCN(Cc2nc(-c3cccc(Cl)c3)no2)CC1	n	n	n	n	n
CCC1CCCCN1C(=O)c1ccc([N+](=O)[O-])o1 (centres undefined)	n	u	n	n	n
Cc1cccc(Nc2nnc(SCC(=O)NC(=O)Nc3ccc4c(c3)OCCO4)s2)c1	u	u	n	23.1µM	u
CC(=O)N(C)c1ccc(NC(=O)/C=C/c2ccccc2Cl)cc1	13µM	u	n	n	n
COc1ccc(NC(=O)Cn2cnc3sc(C)c(S(=O)(=O)N4CCN(c5ccccc5OC)CC4)c3c2=O)cc1OC	n	n	x	x	x
COc1ccc(NC(=O)CCn2c(=S)[nH]c3ccccc3c2=O)cc1Cl	n	n	n	u	n
O=C(CCNC(=O)c1ccccc1Cl)NCCC1=CCCCC1	n	n	n	n	n
C=CCn1c(SCC(=O)c2ccc(O)c(O)c2)nnc1-c1cccc(OC)c1	15µM	15µM	n	n	n
O=[N+]([O-])c1ccc(COc2ccc(CN3CCOCC3)cc2)cc1	23µM	u	n	n	n
COc1ccc(OC)c(C2CC(=O)c3c([nH]c(C(=O)OCC4CCCO4)c3C)C2)c1 (centres undefined)	5.17µM	5.8µM	n	n	n
FC(F)(F)c1ccccc1Cc1c(C2CCCCC2)nc2c3ccccc3ccn12	u	u	n	n	u
Cc1ccc(S(=O)(=O)NN=Cc2cc(Cl)ccc2O)cc1	n	n	n	n	n
CCN1CCN(C(=O)Nc2ccccc2OC)CC1	n	u	n	n	n
CSC1=NC(C)(C)C=C(/C=C/c2c(Cl)cccc2Cl)N1	n	n	-97	n	u
C/C(=N\NC(=O)c1ccc2ccccc2c1)c1cccs1	n	u	n	n	n
O=C(c1ccc2c(=O)n(Cc3ccc(Cl)cc3)c(=S)[nH]c2c1)N1CCCC1	u	n	n	n	n
Cc1cc(NC(=O)CN2CCOCC2)n(-c2nc3ccccc3s2)n1	21µM	15µM	n	n	n
Cc1ccc(C(=O)NC(=S)NNC(=O)COc2ccc([N+](=O)[O-])cc2)cc1	14.6µM	u	n	n	n
O=C(NNC(=S)NC(=O)c1ccco1)c1ccc(NC(=O)c2ccccc2)cc1	20.6µM	16.4µM	n	n	n
CCOC(=O)C1CCCN(C(=O)c2cnn3c(C(F)(F)F)cc(-c4ccccc4)nc23)C1 (centres undefined)	23µM	18µM	n	n	n
O=C(O)CCN(CCC(=O)O)c1ccc(/C=C/c2ccnc3ccccc23)cc1	n	n	x	x	x
COc1ccc(N2CCN(C(=O)c3cc(=O)c4cc(C)ccc4o3)CC2)cc1	u	n	n	n	n
SMILES	TDP1 cell noCPT	DT40 TDP1 CPT	IL1B secr inh	HT1080-NT tox	HT1080 IDH1KD tx
COc1ccc(NS(=O)(=O)c2ccc(C(=O)N3CCCCCC3)cc2)cc1	8.2µM	10µM	-52	18µM	n
CCC1(C)Cc2c(sc3nc(SC)n(Cc4ccccc4)c(=O)c23)CO1 (centres undefined)	13µM	13µM	n	n	n
O=C(Nc1cccc(NC(=O)c2cccc(F)c2)n1)c1cccc(F)c1	21µM	u	n	n	n
O=C(N/N=C/c1ccc(O)cc1)c1cccc(N/N=C/c2ccc(O)cc2)c1	n	n	n	u	u
CC(=O)c1cccc(S(=O)(=O)N(Cc2cc3cc4c(cc3[nH]c2=O)OCCO4)CC2CCCO2)c1 (centres undefined)	u	u	n	n	n
CCCCCC(=O)Nc1nc(C)c(-c2csc(Nc3cc(Cl)ccc3OC)n2)s1	18µM	u	n	n	n
O=S(=O)(c1ccc(Cl)c(Cl)c1)c1snnc1-c1ccccc1	3.26µM	2.59µM	-116.3	16.4µM	8.2µM
COc1ccc(C2CC(=O)c3c([nH]c(C(=O)OC4CCCCCC4)c3C)C2)cc1OC (centres undefined)	4.6µM	3.7µM	x	x	x
CN1CCN(C(=O)c2ccc(-n3cccc3)cc2)CC1	n	n	n	n	n
COc1ccc(C2=Nc3ccccc3N(C(=O)Cc3cc(OC)cc(OC)c3)C2C(=O)NC(C)(C)C)cc1 (centres undefined)	n	18µM	n	n	n
CC(C)c1c(C(=O)N(C)CC2CCCN(C)C2)cnn1-c1nccc(-c2cccs2)n1 (centres undefined)	n	u	x	x	x
COc1ccc(-n2c(C)nnc2SCc2nc(-c3ccc(OC)c(OC)c3)no2)cc1	n	n	x	x	x
Cc1n[nH]c(C)c1CCNC(=O)C1CCC(=O)N(CCc2cccc(F)c2)C1 (centres undefined)	n	u	n	n	n
COc1ccccc1CN1CCNC(=O)C1CC(=O)N(C)C1CCOCC1 (centres undefined)	n	n	n	n	n
Cc1cc(F)ccc1S(=O)(=O)Nc1ccc(C(=O)N2CCCCC2)cc1	u	u	n	n	n
COc1ccc(C(=O)Nc2ccc(NC(C)=O)cc2)cc1S(=O)(=O)N1CCCCC1C (centres undefined)	u	u	n	u	u
Cc1cccc(-c2nc3c4c(-c5ccccc5)c(-c5ccccc5)oc4ncn3n2)c1	n	n	x	x	x
O=C1CNC(=O)N1Cc1ccc(Br)cc1	n	n	n	n	n
Cc1ccc(C)c(NC(=S)c2nc3ccccc3s2)c1	u	26µM	n	n	n
O=c1[nH]nc(Cc2ccccc2)c2ccccc12	n	7.3µM	n	n	n
COCCNC(=O)Cn1cc(/C=N/NC(=O)c2ccc(Oc3ccc(O)cc3)cc2)c2ccccc21	n	n	-70	n	n
C/C(=N/NC(=O)c1nnn(-c2nonc2N)c1-c1ccccc1)c1ccc2c(c1)OCO2	n	n	-86	n	n
CSc1ccc(CCNC(=O)C2CCCN(S(=O)(=O)N(C)c3ccc(F)cc3)C2)cc1 (centres undefined)	9.2µM	6.51µM	x	x	x
CCOC(=O)N1CCC(NC(=O)c2cnn3c(C(F)(F)F)cc(-c4cccc(OC)c4)nc23)CC1	16µM	13µM	n	n	n
CCOc1ccc(NC(=S)N2CCN(C/C=C/c3ccccc3)CC2)cc1	18µM	u	u	n	n
CCOC(=O)c1cc(C#N)c(Oc2ccccc2)nc1-c1ccccc1	u	u	n	n	n
CC(C)n1c(-c2ccccc2F)n[nH]c1=S	n	n	n	u	u
Cc1cnc(CNc2ccnc(-c3ccc(N(C)C)cc3)n2)cn1	n	n	x	x	x
O=S(=O)(CCN1C=CC(C(F)(F)F)=NCC1)c1ccc(F)cc1	n	n	n	n	n

Bioassay records from PubChem.
